Out of some 5,500 compounds screened, about 2,000 (36%) were called active. Inconclusive results (about 18%) are left out. Rule as the data show it: active = normalized growth mostly below about 0.91 (no sharp cut-off); inconclusive = no clear call, values can overlap the other calls; inactive = mostly above about 0.92. This is one part of the list.
Assay: chemical genetic growth profiling, strain panel (AID 1159580);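 also: tested at 20 µM; growth read once vehicle control cultures reached saturation at 30 °C; 1 = growth at the plate median or of vehicle wells; lower values mean less growth of the strain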
Settings: growth OD

Measured: normalized growth

COc1cc(O)ccc1C(C)=O
inactive: S. cerevisiae deletion strains, locus YJR043C, strain POL32, active compounds read low 0.977 | S. cerevisiae deletion strains, locus YJR066W, strain TOR1, active compounds read low 0.957 | S. cerevisiae deletion strains, locus YJR075W, strain HOC1, active compounds read low 0.966 | S. cerevisiae deletion strains, locus YKL009W, strain mrt4, active compounds read low 0.999 | S. cerevisiae deletion strains, locus YKL068W, active compounds read low 0.974 | S. cerevisiae deletion strains, locus YKL085W, strain MDH1 (second series), active compounds read low 0.986 | S. cerevisiae deletion strains, locus YKL085W, strain MDH1, active compounds read low 0.986 | S. cerevisiae deletion strains, locus YKL160W, strain elf1, active compounds read low 1.02 | S. cerevisiae deletion strains, locus YKL190W, strain CNB1, active compounds read low 0.995 | S. cerevisiae deletion strains, locus YKR001C, strain vps1, active compounds read low 0.975 | S. cerevisiae deletion strains, locus YKR026C, strain gcn3, active compounds read low 1.03 | S. cerevisiae deletion strains, locus YKR091W, strain srl3, active compounds read low 1.02 | S. cerevisiae deletion strains, locus YLL001W, strain dnm1, active compounds read low 1.03 | S. cerevisiae deletion strains, locus YLL026W, active compounds read low 1.01 | S. cerevisiae deletion strains, locus YLL041C, strain sdh2, active compounds read low 1.01 | S. cerevisiae deletion strains, locus YLR027C, strain aat2, active compounds read low 1.01 | S. cerevisiae deletion strains, locus YLR039C, strain RIC1, active compounds read low 0.977 | S. cerevisiae deletion strains, locus YLR058C, strain SHM2, active compounds read low 0.954 | S. cerevisiae deletion strains, locus YLR102C, strain apc9, active compounds read low 0.98 | S. cerevisiae deletion strains, locus YLR113W, strain HOG1, active compounds read low 1.01 | S. cerevisiae deletion strains, locus YLR221C, strain rsa3, active compounds read low 1.03 | S. cerevisiae deletion strains, locus YLR258W, strain gsy2, active compounds read low 1.02 | S. cerevisiae deletion strains, locus YLR262C, strain YPT6 (second series), active compounds read low 1.03 | S. cerevisiae deletion strains, locus YLR262C, strain YPT6, active compounds read low 0.899 | S. cerevisiae deletion strains, locus YLR268W, strain sec22, active compounds read low 1.04 | S. cerevisiae deletion strains, locus YLR320W, strain mms22, active compounds read low 1.03 | S. cerevisiae deletion strains, locus YLR330W, strain CHS5, active compounds read low 0.991 | S. cerevisiae deletion strains, locus YLR342W, strain FKS1 (second series), active compounds read low 1.07 | S. cerevisiae deletion strains, locus YLR342W, strain FKS1, active compounds read low 1.03 | S. cerevisiae deletion strains, locus YLR357W, strain rsc2, active compounds read low 1.01 | S. cerevisiae deletion strains, locus YLR370C, strain arc18, active compounds read low 1.02 | S. cerevisiae deletion strains, locus YLR371W, strain rom2, active compounds read low 0.973 | S. cerevisiae deletion strains, locus YLR384C, strain iki3, active compounds read low 1.05 | S. cerevisiae deletion strains, locus YLR418C, strain cdc73, active compounds read low 0.973 | S. cerevisiae deletion strains, locus YML016C, strain PPZ1, active compounds read low 0.989 | S. cerevisiae deletion strains, locus YML032C, strain rad52, active compounds read low 0.951 | S. cerevisiae deletion strains, locus YML120C, strain ndi1, active compounds read low 1.02 | S. cerevisiae deletion strains, locus YML124C, strain tub3, active compounds read low 0.997 | S. cerevisiae deletion strains, locus YMR058W, strain fet3, active compounds read low 1.03 | S. cerevisiae deletion strains, locus YMR078C, strain ctf18, active compounds read low 0.99 | S. cerevisiae deletion strains, locus YMR125W, strain sto1, active compounds read low 1.03 | S. cerevisiae deletion strains, locus YMR129W, active compounds read low 1.02 | S. cerevisiae deletion strains, locus YMR205C, strain PFK2, active compounds read low 1.04 | S. cerevisiae deletion strains, locus YMR223W, strain ubp8, active compounds read low 0.979 | S. cerevisiae deletion strains, locus YMR231W, strain pep5, active compounds read low 1.01 | S. cerevisiae deletion strains, locus YMR263W, strain SAP30, active compounds read low 0.985 | S. cerevisiae deletion strains, locus YMR307W, strain GAS1, active compounds read low 0.997 | S. cerevisiae deletion strains, locus YNL067W, strain RPL9B, active compounds read low 0.981 | S. cerevisiae deletion strains, locus YNL071W, strain lat1, active compounds read low 1.02 | S. cerevisiae deletion strains, locus YNL153C, strain GIM3, active compounds read low 0.961 | S. cerevisiae deletion strains, locus YNL183C, strain NPR1, active compounds read low 0.968 | S. cerevisiae deletion strains, locus YNL209W, strain ssb2, active compounds read low 1.02 | S. cerevisiae deletion strains, locus YNL233W, strain BNI4, active compounds read low 0.975 | S. cerevisiae deletion strains, locus YNL248C, strain rpa49, active compounds read low 1.02 | S. cerevisiae deletion strains, locus YNL250W, strain rad50, active compounds read low 0.974 | S. cerevisiae deletion strains, locus YNL271C, strain bni1, active compounds read low 0.988 | S. cerevisiae deletion strains, locus YNL298W, strain CLA4, active compounds read low 0.981 | S. cerevisiae deletion strains, locus YNL307C, strain MCK1, active compounds read low 0.992 | S. cerevisiae deletion strains, locus YNL322C, strain KRE1 (second series), active compounds read low 1.02 | S. cerevisiae deletion strains, locus YNR049C, strain mso1, active compounds read low 1.02 | S. cerevisiae deletion strains, locus YNR052C, strain pop2, active compounds read low 0.983 | S. cerevisiae deletion strains, locus YOL012C, strain htz1 1.92 | S. cerevisiae deletion strains, locus YOL147C, strain pex11, active compounds read low 1 | S. cerevisiae deletion strains, locus YOR001W, strain rrp6, active compounds read low 1.01 | S. cerevisiae deletion strains, locus YOR061W, strain CKA2, active compounds read low 0.96 | S. cerevisiae deletion strains, locus YOR069W, strain VPS5, active compounds read low 0.999 | S. cerevisiae deletion strains, locus YOR070C, strain gyp1, active compounds read low 1.02 | S. cerevisiae deletion strains, locus YOR080W, strain dia2, active compounds read low 1.02 | S. cerevisiae deletion strains, locus YOR083W, strain WHI5, active compounds read low 1.03 | S. cerevisiae deletion strains, locus YOR106W, strain vam3, active compounds read low 1.02 | S. cerevisiae deletion strains, locus YOR136W, strain idh2, active compounds read low 0.995 | S. cerevisiae deletion strains, locus YOR144C, strain elg1, active compounds read low 0.986 | S. cerevisiae deletion strains, locus YOR184W, strain ser1, active compounds read low 0.971 | S. cerevisiae deletion strains, locus YOR231W, strain MKK1, active compounds read low 1.02 | S. cerevisiae deletion strains, locus YOR265W, strain rbl2, active compounds read low 1.02 | S. cerevisiae deletion strains, locus YOR270C, strain vph1, active compounds read low 1.04 | S. cerevisiae deletion strains, locus YOR290C, strain snf2, active compounds read low 1.01 | S. cerevisiae deletion strains, locus YOR316C, strain cot1, active compounds read low 0.98 | S. cerevisiae deletion strains, locus YPL051W, strain arl3, active compounds read low 1.02 | S. cerevisiae deletion strains, locus YPL055C, strain LGE1, active compounds read low 0.957 | S. cerevisiae deletion strains, locus YPL078C, strain atp4, active compounds read low 1.02 | S. cerevisiae deletion strains, locus YPL106C, strain sse1, active compounds read low 1.01 | S. cerevisiae deletion strains, locus YPL240C, strain hsp82, active compounds read low 1.01 | S. cerevisiae deletion strains, locus YPL256C, strain CLN2, active compounds read low 1.04 | S. cerevisiae deletion strains, locus YPR119W, strain clb2, active compounds read low 0.984 | S. cerevisiae deletion strains, locus YPR141C, strain kar3, active compounds read low 0.976 | S. cerevisiae deletion strains, locus YPR163C, strain tif3, active compounds read low 0.978 | S. cerevisiae deletion strains, locus YPR167C, strain met16, active compounds read low 0.983 | S. cerevisiae deletion strains, strain wtn01, active compounds read low 1.02 | S. cerevisiae strains, strain wild type, active compounds read low 0.997

Reference: PubChem BioAssay AID1159580 (chemical genetic matrix, 2015)
